# Like-named read-outs stand apart in the source and are kept apart here.
# How the values were obtained:
# Design in all cases: species or system human, MV4-11 + K-562 + COLO205 + SK-N-BE2 + OVCAR-8
# ACVR1B = conditions: read-out: apparent Kd; compound concentrations:100 nM and 1000 nM (sheet 'Samples'); n = 1
# CDK7 = conditions: read-out: apparent Kd; compound concentrations:100 nM and 1000 nM (sheet 'Samples'); n = 1
# CSNK1D = conditions: read-out: apparent Kd, n = 1
# GAK = conditions: read-out: apparent Kd, n = 1
# NQO2 = conditions: read-out: apparent Kd; compound concentrations:100 nM and 1000 nM (sheet 'Samples'); n = 1
# PRKD2 = conditions: read-out: apparent Kd; compound concentrations:100 nM and 1000 nM (sheet 'Samples'); n = 1
# PRKD3 = conditions: read-out: apparent Kd; compound concentrations:100 nM and 1000 nM (sheet 'Samples'); n = 1
# TGFBR1 = conditions: read-out: apparent Kd; compound concentrations:100 nM and 1000 nM (sheet 'Samples'); n = 1
# TGFBR2 = conditions: read-out: apparent Kd; compound concentrations:100 nM and 1000 nM (sheet 'Samples'); n = 1
# TNIK = conditions: read-out: apparent Kd; compound concentrations:100 nM and 1000 nM (sheet 'Samples'); n = 1
# TNK1 = conditions: read-out: apparent Kd; compound concentrations:100 nM and 1000 nM (sheet 'Samples'); n = 1
# RIPK2 = conditions: read-out: apparent Kd; compound concentrations:100 nM and 1000 nM (sheet 'Samples'); n = 1
# ZAK = conditions: read-out: apparent Kd; compound concentrations:100 nM and 1000 nM (sheet 'Samples'); n = 1
# ACVR2B = conditions: read-out: apparent Kd; compound concentrations: 100 nM and 1000 nM (sheet 'Samples'), CATDS: 4.2186627256430298E-2; n = 1
# ADCK3 = conditions: read-out: apparent Kd; compound concentrations: 100 nM and 1000 nM (sheet 'Samples'), CATDS: 4.2636301284937402E-2; n = 1
# AKT2 = conditions: read-out: apparent Kd; compound concentrations: 100 nM and 1000 nM (sheet 'Samples'), CATDS: 3.8315298656597697E-2; n = 1
# CDC42BPB = conditions: read-out: apparent Kd; compound concentrations: 100 nM and 1000 nM (sheet 'Samples'), CATDS: 4.17361912468606E-2; n = 1
# CDC42BPG = conditions: read-out: apparent Kd; compound concentrations: 100 nM and 1000 nM (sheet 'Samples'), CATDS: 4.6703461081502903E-2; n = 1
# CDK13 = conditions: read-out: apparent Kd; compound concentrations: 100 nM and 1000 nM (sheet 'Samples'), CATDS: 3.8824736575062302E-2; n = 1
# CDKL5 = conditions: read-out: apparent Kd; compound concentrations: 100 nM and 1000 nM (sheet 'Samples'), CATDS: 4.2225060915193902E-2; n = 1
# CIT = conditions: read-out: apparent Kd; compound concentrations: 100 nM and 1000 nM (sheet 'Samples'), CATDS: 9.7052908053400402E-2; n = 1
# CSNK1A1 = conditions: read-out: apparent Kd; compound concentrations: 100 nM and 1000 nM (sheet 'Samples'), CATDS: 4.3314802328408702E-2; n = 1
# CSNK1E = conditions: read-out: apparent Kd; compound concentrations: 100 nM and 1000 nM (sheet 'Samples'), CATDS: 4.5718432207302401E-2; n = 1
# MAP3K12 = conditions: read-out: apparent Kd; compound concentrations: 100 nM and 1000 nM (sheet 'Samples'), CATDS: 4.3727049359112501E-2; n = 1
# MAP3K4 = conditions: read-out: apparent Kd; compound concentrations: 100 nM and 1000 nM (sheet 'Samples'), CATDS: 4.0498159279946502E-2; n = 1
# MTOR = conditions: read-out: apparent Kd; compound concentrations: 100 nM and 1000 nM (sheet 'Samples'), CATDS: 6.6094429766625107E-2; n = 1
# PIK3CA = conditions: read-out: apparent Kd; compound concentrations: 100 nM and 1000 nM (sheet 'Samples'), CATDS: 0.16597567422928799; n = 1
# PRKCD = conditions: read-out: apparent Kd; compound concentrations: 100 nM and 1000 nM (sheet 'Samples'), CATDS: 3.8004287822733102E-2; n = 1
# ROCK1 = conditions: read-out: apparent Kd; compound concentrations: 100 nM and 1000 nM (sheet 'Samples'), CATDS: 9.5371648246972293E-2; n = 1
# ROCK2 = conditions: read-out: apparent Kd; compound concentrations: 100 nM and 1000 nM (sheet 'Samples'), CATDS: 9.3527332019104195E-2; n = 1
# TESK1 = conditions: read-out: apparent Kd; compound concentrations: 100 nM and 1000 nM (sheet 'Samples'), CATDS: 4.6585684962704203E-2; n = 1
# ACVR1 = conditions: read-out: apparent Kd; compound concentrations:100 nM and 1000 nM (sheet 'Samples'); n = 1
# CDK4 = conditions: read-out: apparent Kd; compound concentrations:100 nM and 1000 nM (sheet 'Samples'); n = 1
# TP53RK = conditions: read-out: apparent Kd; compound concentrations:100 nM and 1000 nM (sheet 'Samples'); n = 1
# [1] = compound concentrations:100 nM and 1000 nM (sheet 'Samples')
smiles,measurement,setting,value
c1ccc(-c2n[nH]cc2-c2ccnc(-c3ccc(CNC4CCOCC4)cc3)c2)nc1 [GW709213X],potency estimated from few doses,ACVR1B,39.1 nM
same,potency estimated from few doses,CDK7,1090 nM
same,potency estimated from few doses,CSNK1D; [1],1500 nM
same,potency estimated from few doses,GAK; [1],1150 nM
same,potency estimated from few doses,NQO2,925 nM
same,potency estimated from few doses,PRKD2,195 nM
same,potency estimated from few doses,PRKD3,193 nM
same,potency estimated from few doses,TGFBR1,12.6 nM
same,potency estimated from few doses,TGFBR2,1330 nM
same,potency estimated from few doses,TNIK,2410 nM
same,potency estimated from few doses,TNK1,445 nM
COc1ccc(-c2cc(-c3c[nH]nc3-c3ccccn3)ccn2)cc1 [GW679410X],potency estimated from few doses,ACVR1B,686 nM
same,potency estimated from few doses,NQO2,168 nM
same,potency estimated from few doses,TGFBR1,170 nM
same,potency estimated from few doses,TGFBR2,1290 nM
same,potency estimated from few doses,TNIK,1140 nM
c1ccc(-c2n[nH]cc2-c2ccnc(-c3ccc(OCCN4CCOCC4)cc3)c2)nc1 [GW695874X],potency estimated from few doses,ACVR1B,51.4 nM
same,potency estimated from few doses,GAK; [1],432 nM
same,potency estimated from few doses,NQO2,256 nM
same,potency estimated from few doses,PRKD2,648 nM
same,potency estimated from few doses,PRKD3,1460 nM
same,potency estimated from few doses,RIPK2,774 nM
same,potency estimated from few doses,TGFBR1,27.7 nM
same,potency estimated from few doses,TGFBR2,758 nM
same,potency estimated from few doses,TNIK,1170 nM
same,potency estimated from few doses,ZAK,2090 nM
Cl.Cl.NCC(NC(=O)c1cc(-c2cccnc2)c(-c2ccnc3[nH]ccc23)s1)c1ccccc1.NCC(NC(=O)c1cc(-c2cccnc2)c(-c2ccnc3[nH]ccc23)s1)c1ccccc1 (stereo not drawn) [GSK1323434A],potency estimated from few doses,ACVR2B,1740 nM
same,potency estimated from few doses,ADCK3,1690 nM
same,potency estimated from few doses,AKT2,2290 nM
same,potency estimated from few doses,CDC42BPB,1790 nM
same,potency estimated from few doses,CDC42BPG,1340 nM
same,potency estimated from few doses,CDK13,2200 nM
same,potency estimated from few doses,CDKL5,1730 nM
same,potency estimated from few doses,CIT,344 nM
same,potency estimated from few doses,CSNK1A1,1620 nM
same,potency estimated from few doses,"CSNK1D; compound concentrations: 100 nM and 1000 nM (sheet 'Samples'), CATDS: 5.2512295854069302E-2",1030 nM
same,potency estimated from few doses,CSNK1E,1410 nM
same,potency estimated from few doses,"GAK; compound concentrations: 100 nM and 1000 nM (sheet 'Samples'), CATDS: 5.0119839441511702E-2",1140 nM
same,potency estimated from few doses,MAP3K12,1580 nM
same,potency estimated from few doses,MAP3K4,1940 nM
same,potency estimated from few doses,MTOR,653 nM
same,potency estimated from few doses,PIK3CA,161 nM
same,potency estimated from few doses,PRKCD,2350 nM
same,potency estimated from few doses,ROCK1,354 nM
same,potency estimated from few doses,ROCK2,364 nM
same,potency estimated from few doses,TESK1,1350 nM
CN1C(=O)[C@@H](NC(=O)c2cc(Cc3ccccc3)on2)COc2ccccc21 [GSK481],potency estimated from few doses,ACVR1,1270 nM
same,potency estimated from few doses,CDK4,1980 nM
same,potency estimated from few doses,TP53RK,2040 nM
O=C(c1ccc(-c2cc(-c3c[nH]nc3-c3ccccn3)ccn2)cc1)N1CCOCC1 [GW812171X],potency estimated from few doses,ACVR1B,119 nM
same,potency estimated from few doses,TGFBR1,67.6 nM

# — PMC11062922 (Nature Chemical Biology, 2023)
